Screening data from PubChem BioAssay.
aSyn UTR act: Activators via SNCA 5'UTR binding, MLPCN; 7.1% of 300,000 active; alpha-synuclein 5'UTR reporter, activators screen; activity score, % (tested at 7.5 µM), hits read low; in the data active means activity score below about -60%
Of the large screens only hits and unclear results are named; the others gave an inactive call. The list is a sample of the results.

Clc1c(CSc2nc3ccccc3o2)nc2ccccn12	aSyn UTR act -117
COC(=O)C(C)N1C(=O)S/C(=C/c2cc(C)n(C(C)C)c2C)C1=O (stereo unspecified)	aSyn UTR act -127.2
C=CCc1c(C)nc(SC)nc1Nc1ccc(C(C)=O)cc1	aSyn UTR act -76
N#CCCCCn1ccc(NC(=O)c2ccc(Cl)cc2O)n1	aSyn UTR act -81
COc1ccc(CCN2CCC(Nc3nc4ccccc4n3Cc3ccc(F)cc3)CC2)cc1	none
N#Cc1ccc(NC(=O)Nc2ccc(Oc3ccc(NC(=O)Nc4ccc(C#N)cc4)cc3)cc2)cc1	none
CC(=O)c1ccc(N2CCN(C(=O)c3ccco3)CC2)c(F)c1	aSyn UTR act -98
COC(=O)c1ccc(NC(=O)C(=O)N2CCCC2)cc1	aSyn UTR act -148
COc1cc2c(cc1NC(=O)CSc1ccccn1)oc1ccccc12	aSyn UTR act -280.7
COc1ccc(-c2nc(-c3cccnc3)no2)cc1OC	aSyn UTR act -131.7
CC(C)CN1CCC(=O)N(CCSc2ccccc2)CC1	aSyn UTR act -107
O=C(/C=C/Nc1ccc(F)cc1)c1ccc(Br)cc1	aSyn UTR act -181
N#Cc1c(N)nc2c(c1N)CC(=O)N2c1ccc(Cl)cc1	aSyn UTR act -132
Cc1ccc(Nc2nc(/N=C/N(C)C)n[nH]2)cc1C	aSyn UTR act -79
Cc1ccc(C2=N/C(=C/N3CCOCC3)C(=O)O2)cc1	aSyn UTR act -100.1
CCC(=O)NC(=S)Nc1ccc2oc(-c3ccc(OC)cc3)nc2c1	aSyn UTR act -168.6
COc1ccc(C/C(C)=N/NC(=S)Nc2ccccc2F)cc1	aSyn UTR act -152
Cn1c(CNc2ccc(Br)cc2)nc2ccccc21	aSyn UTR act -172.4
COc1ccc(/C(N)=N/OC(=O)c2ccco2)cc1OC	aSyn UTR act -142
Cc1ccc(C(=O)c2oc3ccccc3c2N)cc1	aSyn UTR act -66
Cc1cc(/C=N\NC(=O)c2cccs2)c(C)n1-c1ccc2ncccc2c1	aSyn UTR act -144.8
CCN(CC)c1ccc(/C=N/NC(=O)Nc2ccccc2)cc1	aSyn UTR act -150
O=C(Nc1ccccn1)c1ccc(Br)c(S(=O)(=O)N2CCCC2)c1	aSyn UTR act -65
Cc1ccccc1/C=C/c1nc2ccccc2c(=O)[nH]1	aSyn UTR act -324.0
CCOCCOC(=O)c1[nH]c2c(c1C)C(=O)CC(c1cccs1)C2 (stereo unspecified)	none
COc1ccc2oc(=O)c(C(=O)N3CCN(c4ccccc4)CC3)cc2c1	aSyn UTR act -68.1
Cc1ccc(N/C=C(/C#N)c2ccsc2)cc1	aSyn UTR act -175
COc1ccc(NC(=O)/C(C#N)=C\c2ccc(Br)o2)cc1	aSyn UTR act -114.3
c1ccc(OCCSc2nnnn2-c2ccccc2)cc1	aSyn UTR act -86
N/C(=N\OC(=O)c1cccnc1)c1ccccc1Cl	aSyn UTR act -69
O=[N+]([O-])c1ccc(NCCOc2ccccc2Cl)nc1	aSyn UTR act -74
Cc1cnc(NC(=O)c2cc3c(s2)CCCC3)s1	none
CC(C)(C)C(=O)/C(=C/c1ccc(Cl)cc1)n1cncn1	aSyn UTR act -173.2
Fc1cccc(NC(=S)NNc2ccccc2)c1	aSyn UTR act -139.9
Cc1cccn2cc(CSc3ccccc3N)nc12	aSyn UTR act -117
COc1ccc(NC(=O)CN(C)C(=O)/C=C/c2ccc(S(=O)(=O)N3CCCCCC3)cc2)cc1	none
Brc1ccc(N=Nc2ccc3ccccc3n2)cc1	none
Clc1ccc(CONc2ncnc3nonc23)c(Cl)c1	aSyn UTR act -124
CCSc1nnc(Nc2ccccc2)s1	aSyn UTR act -99
N#CCn1cc(/C=N/NC(=O)c2cc3c(ccc4ccccc43)o2)c2ccccc21	aSyn UTR act -112
CCCSc1nnc(-c2ccccc2N)c(=O)[nH]1	aSyn UTR act -70.5
COc1ccc(N=c2scc(-c3ccc(OC)cc3)n2CCO)cc1	aSyn UTR act -66.2
CC(C)(C)n1cnc2cc(NS(=O)(=O)c3ccccc3)ccc21	aSyn UTR act -74.2
O=C(OCCN1CCOCC1)c1ccc2c(c1)OCCO2	aSyn UTR act -93.5
Cc1nc2ccccc2nc(=O)c1NNc1ccccc1	aSyn UTR act -240.8
COc1ccc2c(c1OC)C(=O)N1c3ccccc3C(=O)N(c3ccccc3F)C21 (stereo unspecified)	none
O=C(COC(=O)c1ccccc1[N+](=O)[O-])c1ccc(C2CCCCC2)cc1	aSyn UTR act -75.9
CCc1nnc(NC(=O)/C=C/c2ccco2)s1	aSyn UTR act -501.0
c1cncc(C2Nc3ccccc3-c3nc4ccccc4n32)c1 (stereo unspecified)	aSyn UTR act -92.4
N#CCC(=O)N/N=C/c1cn(Cc2ccc(Cl)c(Cl)c2)c2ccccc12	none
Cc1cc(C)nc(Nc2n[nH]c(-c3ccccc3Cl)n2)n1	aSyn UTR act -141.2
c1cc(-c2noc(CCC3CCCC3)n2)ccn1	aSyn UTR act -79
CCCC(C)C(=O)Nc1ccc2c(c1)OCCO2 (stereo unspecified)	aSyn UTR act -77
COc1ccc(C(=O)/C=C/Nc2cccc(C)n2)cc1OC	aSyn UTR act -195
CCN(CC)c1ccc(/C=N/NC(=O)c2ccc3nc[nH]c3c2)c(O)c1	none
CCCc1cc(C(=O)Nc2cccc(Cl)c2C)no1	aSyn UTR act -150
CC(=O)c1ccc(NC(=O)C(C)Sc2nnc(C3CCCCC3)o2)cc1 (stereo unspecified)	aSyn UTR act -127.9
CNc1nc(-c2ccc([N+](=O)[O-])cc2)cs1	aSyn UTR act -135
Oc1c(C2=NCCNC(C(F)(F)F)=C2)ccc2ccccc12	aSyn UTR act -193.4
CCC(=O)Nc1cccc(-n2nnnc2SCC(=O)c2ccc(C)c(C)c2)c1	aSyn UTR act -84
NC(=O)CN1C(=O)C(O)(CC(=O)/C=C\c2ccc3c(c2)OCO3)c2ccccc21 (stereo unspecified)	aSyn UTR act -70
CCc1ccc(NC(=O)CSc2ccccn2)cc1	aSyn UTR act -74
CCc1c(C)sc(NC(=O)c2ccco2)c1C#N	aSyn UTR act -103.9
Nc1n[nH]c(N)c1N=Nc1ccc(Cl)cc1	aSyn UTR act -130.9
O=C(/C=C/c1ccccc1)NC1CC2CCC1C2 (stereo unspecified)	aSyn UTR act -110.2
Cc1ccc(NC(=O)Nc2nnc(-c3ccccc3F)s2)cc1	aSyn UTR act -85
N/C(=N\OC(=O)/C=C/c1ccccc1Cl)c1cccnc1	aSyn UTR act -248
COc1ccc(C(=O)Nc2nc3ccccc3c(=O)[nH]2)cc1	aSyn UTR act -126.6
Cc1ccc(-c2csc(-c3c[nH]c4ccccc34)n2)c(C)c1	aSyn UTR act -92.2
COC(=O)C1CCN(C(=O)c2oc3c(Cl)cc(C)cc3c2C)CC1	aSyn UTR act -74
O=C(c1ccccc1)c1ccc2nc(-c3ccc(NC(=O)c4ccccc4F)cc3)[nH]c2c1	aSyn UTR act -100.7
CCOC(=O)c1c(NC(=S)N2CCN(C)CC2)sc2c1CCN(C(=O)OCC)C2	aSyn UTR act -63
CCOc1ccc(C(=O)NC(=S)Nc2cccnc2)cc1	aSyn UTR act -135
CCN1CCN(C(CNC(=O)c2ccc3c(c2)OCO3)c2cccnc2)CC1 (stereo unspecified)	aSyn UTR act -69
COc1ccc(-c2nc(NC(=O)Cn3c(=O)oc4ccccc43)sc2C)cc1	aSyn UTR act -70
CCn1c(=O)c(C(=O)Nc2ccccc2C)c(O)c2ccccc21	aSyn UTR act -81
Cc1cc(C)nc(Nc2n[nH]c(COc3ccccc3)n2)n1	aSyn UTR act -109.5
O=C(NC1CCCCC1)c1cc(-c2ccc(Cl)cc2)on1	aSyn UTR act -115
c1ccc(-n2ncc3c(NCc4cccnc4)ncnc32)cc1	aSyn UTR act -114
O=C(Nc1ccc(NC(=O)c2cccs2)c(Cl)c1)c1ccco1	aSyn UTR act -123
CNC(C)C#Cc1ccc2oc3cc(C)c(C)cc3c(=O)c2c1 (stereo unspecified)	aSyn UTR act -195.6
Nc1cnc(-c2ccccc2)nc1Cl	aSyn UTR act -62.5
Nc1nc(F)nc2c1ncn2[C@@H]1O[C@H](CO)[C@@H](O)[C@H]1O	none
CC1Cc2cc(/C(O)=C3/C(=O)C(=O)N(Cc4ccco4)C3c3cccs3)ccc2O1 (stereo unspecified)	aSyn UTR act -82
NC(=O)CSc1nc2sc(-c3ccccc3)cc2c(=O)n1N	aSyn UTR act -64
NC(=O)c1ccsc1NC(=O)COc1ccccc1	aSyn UTR act -136.5
